Results reported in PubChem BioAssay (EPA / NIEHS).
Inconclusive results are not listed. Activity calls are given as the source filed them. How the source made its calls, unless noted: active means hit-call score of the fitted dose curve at least 0.9, where 1 is the maximum; inconclusive means response in the unintended direction; inactive means score below 0.9.

Columns and labels:
[1] = molecular target: human Beta-secretase (BACE), BACE1 (gene 23621) (UniProt P56817); experiment: NVS_ENZ_hBACE: NovaScreen (NVS) Enzymatic Assay for human Beta-secretase (BACE) (AID 2283140);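 further: hits are inhibitors that reduce fluorescent substrate signal versus DMSO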
Chain of human Beta-secretase (BACE), BACE1 (gene 23621) (P56817 whole entry, looked up): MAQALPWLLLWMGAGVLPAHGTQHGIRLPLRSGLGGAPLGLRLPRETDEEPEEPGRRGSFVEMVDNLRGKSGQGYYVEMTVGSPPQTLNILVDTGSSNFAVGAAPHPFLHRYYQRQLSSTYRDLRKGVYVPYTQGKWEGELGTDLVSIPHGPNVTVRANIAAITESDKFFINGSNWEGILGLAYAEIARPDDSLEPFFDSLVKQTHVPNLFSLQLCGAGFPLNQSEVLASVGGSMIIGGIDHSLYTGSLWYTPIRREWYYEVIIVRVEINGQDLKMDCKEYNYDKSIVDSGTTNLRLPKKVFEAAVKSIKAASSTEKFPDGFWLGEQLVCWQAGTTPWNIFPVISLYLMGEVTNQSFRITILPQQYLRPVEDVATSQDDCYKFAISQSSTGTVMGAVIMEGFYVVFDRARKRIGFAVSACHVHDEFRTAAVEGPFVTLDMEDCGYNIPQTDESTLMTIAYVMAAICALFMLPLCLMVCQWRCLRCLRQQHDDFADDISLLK
How it was run: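 Cell-free fluorescence-intensity assay of recombinant BACE1 expressed in SF9 cells, read 1 hour after dosing. Loss of signal indicates reduced protease activity, fitted relative to DMSO negative control. Primary screen at 25 uM in duplicate; actives followed in concentration series.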

[2] = molecular target: human Dual Specificity Protein Phosphatase 3 (DUSP3), DUSP3 (gene 1845) (UniProt P51452); experiment: NVS_ENZ_hDUSP3: NovaScreen (NVS) Enzymatic Assay for human Dual Specificity Protein Phosphatase 3 (DUSP3) (AID 2283152);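 further: phosphatase activity of recombinant human DUSP3 on a fluorogenic substrate without cells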
Chain of human Dual Specificity Protein Phosphatase 3 (DUSP3), DUSP3 (gene 1845) (P51452 whole entry, looked up): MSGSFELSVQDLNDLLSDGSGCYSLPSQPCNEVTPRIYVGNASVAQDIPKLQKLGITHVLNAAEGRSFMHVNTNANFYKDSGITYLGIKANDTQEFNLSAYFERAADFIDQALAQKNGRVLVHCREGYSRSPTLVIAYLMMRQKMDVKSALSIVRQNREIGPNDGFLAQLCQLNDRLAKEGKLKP
How it was run: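 Cell-free assay with recombinant human DUSP3 and fluorogenic substrate, read by fluorescence intensity. Primary screen ran duplicate at 25 uM; actives followed up in concentration series; loss of signal versus DMSO scored.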

[3] = molecular target: human Esterase Plasma (ES), BCHE (gene 590) (UniProt P06276); experiment: NVS_ENZ_hES: NovaScreen (NVS) Enzymatic Assay for human Esterase Plasma (ES) (AID 2283157)
Chain of human Esterase Plasma (ES), BCHE (gene 590) (P06276 whole entry, looked up): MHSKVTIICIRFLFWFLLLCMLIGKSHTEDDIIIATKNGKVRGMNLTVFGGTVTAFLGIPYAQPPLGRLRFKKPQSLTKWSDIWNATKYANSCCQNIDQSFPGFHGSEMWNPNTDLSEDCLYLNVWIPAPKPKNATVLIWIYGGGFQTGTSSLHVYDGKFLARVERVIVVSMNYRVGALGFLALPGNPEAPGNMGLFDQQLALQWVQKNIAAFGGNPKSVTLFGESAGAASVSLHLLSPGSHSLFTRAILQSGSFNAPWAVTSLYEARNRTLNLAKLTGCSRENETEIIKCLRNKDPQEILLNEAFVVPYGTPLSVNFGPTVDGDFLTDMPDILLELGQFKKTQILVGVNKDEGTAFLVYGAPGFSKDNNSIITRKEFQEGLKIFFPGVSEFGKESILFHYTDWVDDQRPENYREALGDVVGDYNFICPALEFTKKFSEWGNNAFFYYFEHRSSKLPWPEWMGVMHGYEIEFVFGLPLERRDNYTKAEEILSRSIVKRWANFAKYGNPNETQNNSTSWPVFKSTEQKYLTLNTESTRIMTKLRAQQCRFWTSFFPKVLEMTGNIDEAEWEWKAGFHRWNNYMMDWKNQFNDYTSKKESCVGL
How it was run: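 Chemicals were added to plasma-extracted human enzyme in a cell-free format, and activity was read colorimetrically after 0.25 hour. Activity loss was referenced to DMSO; concentration-response top dose was 50 uM.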

[4] = molecular target: sheep Cyclooxygenase-2 (Cox2), PTGS2 (gene 443460) (UniProt P79208); experiment: NVS_ENZ_oCOX2: NovaScreen (NVS) Enzymatic Assay for sheep Cyclooxygenase-2 (Cox2) (AID 2283231)
Chain of sheep Cyclooxygenase-2 (Cox2), PTGS2 (gene 443460) (P79208 whole entry, looked up): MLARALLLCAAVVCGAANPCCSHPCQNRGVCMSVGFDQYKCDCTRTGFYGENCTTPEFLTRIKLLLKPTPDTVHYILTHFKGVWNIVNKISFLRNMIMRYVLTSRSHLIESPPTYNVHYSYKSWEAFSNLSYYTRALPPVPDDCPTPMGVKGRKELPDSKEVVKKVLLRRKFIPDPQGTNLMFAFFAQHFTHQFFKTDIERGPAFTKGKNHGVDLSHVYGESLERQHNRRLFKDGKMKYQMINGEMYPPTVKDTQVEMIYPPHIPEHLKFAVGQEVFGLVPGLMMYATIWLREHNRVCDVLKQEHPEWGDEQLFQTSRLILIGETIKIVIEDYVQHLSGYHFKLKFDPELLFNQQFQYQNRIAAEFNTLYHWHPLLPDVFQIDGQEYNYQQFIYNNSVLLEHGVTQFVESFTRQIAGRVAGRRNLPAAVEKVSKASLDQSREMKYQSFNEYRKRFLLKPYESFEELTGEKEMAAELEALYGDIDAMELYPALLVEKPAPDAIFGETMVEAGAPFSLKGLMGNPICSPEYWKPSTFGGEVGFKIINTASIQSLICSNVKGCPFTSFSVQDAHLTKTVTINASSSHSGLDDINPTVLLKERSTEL
How it was run: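 Colorimetric absorbance read-out of COX activity, taken 0.66 hour post-dosing, using native protein from sheep placenta. Single-concentration duplicate screen (25 uM), then singleton concentration-response up to 50 uM for actives.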

[5] = CEETOX_H295R_ESTRADIOL: CeeTox H295R High-throughput Steroidogenesis Assay for Estradiol (AID 2283440; active means hit-call score of the fitted dose curve at least 0.9, where 1 is the maximum; inactive means score below 0.9;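 further: estradiol secreted into medium quantified by LC-MS/MS after dansyl derivatisation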); conditions: actives raise or lower the signal
How it was run: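 Following OECD 456 with minor changes, H295R cells received 10 uM forskolin for 48 h and then test chemical for 48 h. Hormone output was read by HPLC-MS/MS, with cytotoxic concentrations diluted until MTT viability reached ≥70%.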

[6] = CEETOX_H295R_ESTRONE: CeeTox H295R High-throughput Steroidogenesis Assay for Estrone (AID 2283441; active means hit-call score of the fitted dose curve at least 0.9, where 1 is the maximum; inactive means score below 0.9;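 further: estrone secreted into medium measured by LC-MS/MS after dansyl derivatization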;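 on AC50: human adrenal H295R cells prestimulated with forskolin for two days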); conditions: actives raise or lower the signal
How it was run: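 H295R cells; 48 h forskolin (10 uM) prestimulation; 48 h compound exposure, 0.1% DMSO final. Medium estrone: MTBE extraction, dansyl derivatization, HPLC-MS/MS. Bidirectional fit vs DMSO.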

[7] = molecular target: Nucleoli Translocation, AR (gene 367) (UniProt P10275); experiment: UPITT_HCI_U2OS_AR_TIF2_Nucleoli_Agonist: University of Pittsburgh U2OS Androgen Receptor-Transcriptional Intermediary Factor 2 (AR-TIF2) Agonism High Content Imaging Assay for Nucleoli Translocation (AID 2283998)
How it was run: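 Red-tagged human androgen receptor co-expressed with GFP-tagged TIF2 serves as the binding reporter. Primary testing used 20 uM final (0.2% DMSO); follow-up dose response covered 0.195 to 50 uM final (0.5% DMSO).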

[8] = molecular target: sheep Cyclooxygenase-1 (Cox1), PTGS1 (gene 443551) (UniProt P05979); experiment: NVS_ENZ_oCOX1: NovaScreen (NVS) Enzymatic Assay for sheep Cyclooxygenase-1 (Cox1) (AID 2283239);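 further: actives reduce cyclooxygenase activity so potencies are for inhibitors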
Chain of sheep Cyclooxygenase-1 (Cox1), PTGS1 (gene 443551) (P05979 whole entry, looked up): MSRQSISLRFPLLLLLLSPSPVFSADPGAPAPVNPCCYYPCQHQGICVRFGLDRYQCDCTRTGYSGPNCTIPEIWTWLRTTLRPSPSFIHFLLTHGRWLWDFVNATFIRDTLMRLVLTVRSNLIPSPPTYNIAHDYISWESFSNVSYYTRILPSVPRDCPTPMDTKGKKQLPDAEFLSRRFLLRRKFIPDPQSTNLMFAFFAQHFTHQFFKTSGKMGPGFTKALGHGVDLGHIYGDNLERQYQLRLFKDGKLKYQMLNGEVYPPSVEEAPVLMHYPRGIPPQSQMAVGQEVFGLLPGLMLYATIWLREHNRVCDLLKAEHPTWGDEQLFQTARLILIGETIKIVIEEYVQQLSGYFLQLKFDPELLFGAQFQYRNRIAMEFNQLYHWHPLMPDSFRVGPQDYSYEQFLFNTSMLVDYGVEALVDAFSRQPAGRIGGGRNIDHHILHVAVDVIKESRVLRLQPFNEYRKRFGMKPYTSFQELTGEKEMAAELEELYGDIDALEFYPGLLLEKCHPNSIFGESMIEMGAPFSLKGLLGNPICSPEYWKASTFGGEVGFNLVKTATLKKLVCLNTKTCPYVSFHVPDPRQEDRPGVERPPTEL
How it was run: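 Native ovine seminal vesicle protein serves as enzyme source in this biochemical assay. Colorimetric signal is recorded 0.66 h after chemical addition, and decreases versus the DMSO control define activity.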

[9] = tested on: guinea pig Dopamine Transporter (DAT), gene 100714898; experiment: NVS_TR_gDAT: NovaScreen (NVS) Transporter Assay for guinea pig Dopamine Transporter (DAT) (AID 2283369);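 further: active compounds lower bound radioligand signal relative to DMSO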
How it was run: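 Test chemicals were incubated 2 h with guinea pig striatal membranes and a radioligand; bound label was separated by filtration and counted. Screening ran at 25 uM, followed by concentration-response testing to a 50 uM maximum.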

[10] = molecular target: mouse Estrogen Receptor alpha (Era), Esr1 (gene 13982) (UniProt P19785); experiment: NVS_NR_mERa: NovaScreen (NVS) Nuclear Receptor Binding Assay for mouse Estrogen Receptor alpha (Era) (AID 2283378);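 further: hit means loss of bound radioligand signal relative to DMSO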
Chain of mouse Estrogen Receptor alpha (Era), Esr1 (gene 13982) (P19785 whole entry, looked up): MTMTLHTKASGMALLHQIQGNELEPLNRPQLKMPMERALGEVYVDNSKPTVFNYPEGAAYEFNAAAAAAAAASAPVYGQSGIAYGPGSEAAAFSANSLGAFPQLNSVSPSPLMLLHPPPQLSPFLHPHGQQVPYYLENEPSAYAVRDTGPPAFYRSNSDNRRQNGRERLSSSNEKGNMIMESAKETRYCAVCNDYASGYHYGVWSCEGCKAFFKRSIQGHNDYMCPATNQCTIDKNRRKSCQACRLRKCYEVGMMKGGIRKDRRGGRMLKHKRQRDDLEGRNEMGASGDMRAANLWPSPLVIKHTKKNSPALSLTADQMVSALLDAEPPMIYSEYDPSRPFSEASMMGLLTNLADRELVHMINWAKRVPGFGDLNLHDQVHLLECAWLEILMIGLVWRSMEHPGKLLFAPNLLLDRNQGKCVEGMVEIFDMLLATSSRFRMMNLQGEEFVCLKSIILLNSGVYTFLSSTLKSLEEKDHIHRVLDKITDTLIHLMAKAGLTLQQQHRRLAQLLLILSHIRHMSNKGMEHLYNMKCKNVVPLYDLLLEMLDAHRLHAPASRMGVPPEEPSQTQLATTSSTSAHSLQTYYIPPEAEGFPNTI
How it was run: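 Test chemicals competed against a specific radioligand for binding to cell-free mouse Era. Duplicate wells at 25 uM were read 18 hours later by filter-based radiodetection, with loss of signal against DMSO scored as activity.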

[11] = CCTE_Shafer_MEA_dev_firing_rate_mean: CCTE's Neural Network Formation Assay for Mean Firing Rate, Shafer Lab (AID 2284031; active means hit-call score of the fitted dose curve at least 0.9, where 1 is the maximum; inactive means score below 0.9)
How it was run: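 Primary rat cortical neurons on 48-well, 16-electrode MEAs (PEI-coated, laminin at plating), exposed from day 0 with compound renewed at DIV 5 and 9. Spikes recorded DIV 5, 7, 9, 12; well-mean firing rate collapsed to trapezoidal AUC, loss-of-signal vs DMSO.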

[12] = CCTE_Shafer_MEA_dev_per_burst_spike_percent: CCTE's Neural Network Formation Assay for Percent of Spikes in a Burst, Shafer Lab (AID 2284032; active means hit-call score of the fitted dose curve at least 0.9, where 1 is the maximum; inactive means score below 0.9)
How it was run: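 Rat primary cortical neurons on 16-electrode MEA wells, dosed from plating day 0 for 12 days with renewal on DIV 5 and 9; spikes-in-bursts percentage averaged over bursting electrodes, collapsed as AUC across days 5, 7, 9, 12; loss direction versus DMSO.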

[13] = CCTE_Shafer_MEA_dev_active_electrodes_number: CCTE's Neural Network Formation Assay for Number of Active Electrodes, Shafer Lab (AID 2284040)
How it was run: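 Rat cortical primary cultures, 1.5 x 10^5 cells/well, PEI-coated MEA, laminin drop. Continuous exposure DIV 0–12; full media/compound change DIV 5, 9. Readout: electrodes with mean firing ≥5 spikes/min; AUC across days; loss vs DMSO.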

[14] = CCTE_Shafer_MEA_dev_burst_rate: CCTE's Neural Network Formation Assay for Burst Rate, Shafer Lab (AID 2284042; active means hit-call score of the fitted dose curve at least 0.9, where 1 is the maximum; inactive means score below 0.9)
How it was run: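 Rat primary cortical cultures on PEI/laminin MEA; compound from plating, re-dosed at DIV 5, 9 media change. Single-electrode bursts/recording length, well mean of active electrodes; AUC over DIV 5–12 recordings; loss-of-signal vs DMSO.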

[15] = CCTE_Shafer_MEA_dev_per_burst_interspike_interval: CCTE's Neural Network Formation Assay for Burst Interspike Interval, Shafer Lab (AID 2284044; active means hit-call score of the fitted dose curve at least 0.9, where 1 is the maximum; inactive means score below 0.9;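 further: mean spike spacing inside bursts as AUC over recordings on days 5 7 9 12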)
How it was run: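 Developmental network-formation MEA in primary rat cortical cultures with exposure spanning days 0–12. Within-burst ISI is averaged per well and integrated across recording days by area under the curve, with DMSO as negative control baseline.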

[16] = CCTE_Shafer_MEA_dev_burst_duration_mean: CCTE's Neural Network Formation Assay for Mean Burst Duration, Shafer Lab (AID 2284045; active means hit-call score of the fitted dose curve at least 0.9, where 1 is the maximum; inactive means score below 0.9)
How it was run: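 Read-out: average first-to-last-spike interval within single-electrode bursts, averaged over bursting electrodes per well, then summarised as area under the curve across days 5, 7, 9 and 12. Developing rat cortical networks were exposed from day 0.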

PGR (gene 5241) [17] = molecular target: PGR (gene 5241) (UniProt P06401); experiment: TOX21_PR_BLA_Followup_Antagonist_ratio: Tox21 HEK293 Progesterone Receptor (PR) Antagonism Beta-lactamase Follow-Up Assay, Ratio (AID 2283934)
Chain of PGR (gene 5241) (P06401 whole entry, looked up): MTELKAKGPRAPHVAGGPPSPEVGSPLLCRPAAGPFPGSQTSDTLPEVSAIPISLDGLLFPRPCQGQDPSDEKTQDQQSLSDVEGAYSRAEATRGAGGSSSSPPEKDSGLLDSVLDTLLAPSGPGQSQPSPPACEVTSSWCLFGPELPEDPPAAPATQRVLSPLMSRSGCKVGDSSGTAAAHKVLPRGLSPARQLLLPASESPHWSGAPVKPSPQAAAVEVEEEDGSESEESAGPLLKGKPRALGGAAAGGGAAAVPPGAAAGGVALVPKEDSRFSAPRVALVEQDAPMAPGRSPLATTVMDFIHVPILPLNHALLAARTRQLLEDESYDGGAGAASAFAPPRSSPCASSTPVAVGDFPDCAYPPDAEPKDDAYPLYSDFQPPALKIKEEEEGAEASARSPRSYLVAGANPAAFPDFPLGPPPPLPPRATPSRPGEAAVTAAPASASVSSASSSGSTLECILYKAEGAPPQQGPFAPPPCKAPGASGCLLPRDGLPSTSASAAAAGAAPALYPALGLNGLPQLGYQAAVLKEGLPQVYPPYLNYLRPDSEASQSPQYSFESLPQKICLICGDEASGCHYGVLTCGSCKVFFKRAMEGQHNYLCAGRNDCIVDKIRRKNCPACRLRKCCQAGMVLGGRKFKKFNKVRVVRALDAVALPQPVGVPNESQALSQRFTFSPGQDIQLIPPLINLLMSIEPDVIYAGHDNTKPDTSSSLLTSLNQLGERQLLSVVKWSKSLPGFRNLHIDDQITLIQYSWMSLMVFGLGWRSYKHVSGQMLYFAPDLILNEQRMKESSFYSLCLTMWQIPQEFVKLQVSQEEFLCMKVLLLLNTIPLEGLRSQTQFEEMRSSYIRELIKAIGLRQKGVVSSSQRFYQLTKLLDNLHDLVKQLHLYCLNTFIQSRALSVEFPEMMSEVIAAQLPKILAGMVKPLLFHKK
How it was run: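 PR-UAS-bla HEK293T cells in medium with 2% charcoal-stripped FBS were treated with compounds plus 1 nM (final) promegestone (R5020) for 16 hr at 37C. LiveBLAzer B/G FRET substrate was then added for 2 h at room temperature; signal is cleaved/uncleaved substrate ratio versus DMSO.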

PGR (gene 5241) [18] = molecular target: PGR (gene 5241) (UniProt P06401); experiment: TOX21_PR_LUC_Followup_Antagonist: Tox21 HEK293 Progesterone Receptor (PR) Antagonism Luciferase Follow-Up Assay (AID 2283938);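 further: curve fitted upward as signal gain over DMSO baseline despite antagonist label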
How it was run: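 A follow-up to the PR bla screen using HEK293-PR-A-luc cells, multiplexed with cell viability to flag cytotoxicity. Reporter luminescence after 16 h compound exposure was analysed relative to DMSO.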

[19] = molecular target: Estrogen receptor beta (Homo sapiens) (UniProt Q92731); experiment: OT_ER_ERbERb_1440: Odyssey Thera (OT) 24-hour HEK293T Protein-Complementation Assay for Estrogen Receptor-beta/-beta Homodimer (AID 2283380);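 further: fluorescence gain from ER beta LBD homodimer complementation read by laser scanning cytometry; scored as signal increase over DMSO baseline for both agonists and antagonists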
Chain of Estrogen receptor beta (Homo sapiens) (Q92731 whole entry, looked up, the tested form may be a part): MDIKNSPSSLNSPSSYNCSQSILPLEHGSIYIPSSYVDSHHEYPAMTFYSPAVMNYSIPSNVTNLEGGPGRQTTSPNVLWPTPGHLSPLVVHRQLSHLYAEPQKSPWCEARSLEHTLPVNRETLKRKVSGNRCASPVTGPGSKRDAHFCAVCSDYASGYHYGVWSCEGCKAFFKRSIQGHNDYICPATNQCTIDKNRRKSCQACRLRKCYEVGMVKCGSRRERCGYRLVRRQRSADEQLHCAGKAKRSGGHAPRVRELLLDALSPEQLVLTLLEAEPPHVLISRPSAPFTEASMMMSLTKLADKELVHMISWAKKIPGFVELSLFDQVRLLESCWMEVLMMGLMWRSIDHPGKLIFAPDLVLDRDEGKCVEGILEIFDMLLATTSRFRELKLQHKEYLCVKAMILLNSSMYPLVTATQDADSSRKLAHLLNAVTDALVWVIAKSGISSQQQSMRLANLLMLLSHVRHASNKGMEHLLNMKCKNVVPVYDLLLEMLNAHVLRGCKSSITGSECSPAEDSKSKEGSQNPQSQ
How it was run: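 Fluorescence increase, nuclear for agonists or whole-cell for antagonists, relative to DMSO vehicle, quantified by laser scanning cytometer after fixation and Draq5 staining. Readout from 24 h treatment of HEK293T cells carrying complementation-paired ER beta LBD (aa 310-547).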

[20] = CEETOX_H295R_PROG: CeeTox H295R High-throughput Steroidogenesis Assay for Progesterone (PROG) (AID 2283442; active means hit-call score of the fitted dose curve at least 0.9, where 1 is the maximum; inactive means score below 0.9;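 on AC50: human H295R adrenal cells primed with 10 µM forskolin before dosing; progesterone secreted into medium by H295R cells measured by HPLC-MS/MS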); conditions: actives raise or lower the signal
How it was run: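 Adrenal H295R line, forskolin-stimulated (10 uM, 48 h) before dosing. 48 h exposure, 0.1% DMSO vehicle. Secreted progesterone by reverse-phase HPLC with ESI+ MS/MS quantification; DMSO-normalised bidirectional curve fit.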

Nc1ccc(-c2ccc(N)c(N)c2)cc1N
AC50 [1]: 10.2 µM (active)
AC50 [2]: 8.44 µM (active)
AC50 [3]: 29.1 µM (active)

O=CNC(N1CCN(C(NC=O)C(Cl)(Cl)Cl)CC1)C(Cl)(Cl)Cl (stereo not given)
outcome [4]: inactive
outcome [5]: inactive
outcome [6]: inactive
outcome [7]: inactive

COC(C)(C)CCC[C@H](C)C/C=C/C(C)=C/C(=O)OC(C)C
AC50 [3]: 16.5 µM (active)

N#Cc1cccc(C#N)c1
AC50 [8]: 29.2 µM (active)

O=P1(NCCCl)OCCCN1CCCl (stereo not given)
outcome [8]: inactive

O=S(=O)(c1ccccc1)c1ccccc1
AC50 [9]: 19.9 µM (active)

O=C(O)c1cc[c]([Hg][Cl])cc1
outcome [10]: inactive

O=[N+]([O-])c1cc(C(F)(F)F)c(Cl)c([N+](=O)[O-])c1Cl
outcome [10]: inactive

CC1CCCC1.[C-]#[O+].[C-]#[O+].[C-]#[O+].[Mn]
outcome [11]: inactive
outcome [12]: inactive
outcome [13]: inactive
outcome [14]: inactive
outcome [15]: inactive
outcome [16]: inactive

C[C@]12CCC(=O)C(O)=C1CC[C@@H]1[C@@H]2CC[C@]2(C)C(=O)CC[C@@H]12
AC50 (PGR (gene 5241) [17]): 11.3 µM (active)
outcome (PGR (gene 5241) [18]): inactive

O=[N+]([O-])c1ccc(Cl)cc1
outcome [4]: inactive
outcome [19]: inactive

CC(C)(c1cc(Cl)c(O)c(Cl)c1)c1cc(Cl)c(O)c(Cl)c1
AC50 (PGR (gene 5241) [18]): 17.2 µM (active)

CC1OC(C)OC(C)O1 (stereo not given)
outcome [2]: inactive
outcome [3]: inactive

CNC(=N[N+](=O)[O-])NCC1CCOC1 (stereo not given)
outcome [4]: inactive
outcome [11]: inactive
outcome [12]: inactive
outcome [13]: inactive
outcome [14]: inactive
outcome [15]: inactive
outcome [16]: inactive

Cc1ccc(C)c2ccccc12
outcome [7]: inactive

C=COCCCl
outcome [7]: inactive

C=CCN(CC=C)C(=O)C(Cl)Cl
outcome [19]: inactive

c1ccc2c(c1)CCCC2
outcome [19]: inactive

Oc1ccc(C2(c3ccc(O)cc3)c3ccccc3-c3ccccc32)cc1
AC50 [10]: 0.432 µM (active)

Nc1ccc(Cl)c(Cl)c1
AC50 [20]: 10.7 µM (active)

CC(C)COP(=O)(OCC(C)C)OCC(C)C
outcome [1]: inactive

Cc1cc(C)c(C2=C(OC(=O)CC(C)(C)C)C3(CCCC3)OC2=O)c(C)c1
outcome [5]: inactive
AC50 [6]: 20.7 µM (active)

CC(C)(C)C(O)C(Oc1ccc(-c2ccccc2)cc1)n1cncn1 (stereo not given)
AC50 [9]: 18 µM (active)
outcome [5]: inactive
outcome [6]: inactive
outcome [20]: inactive

CC(C)(C)C(=O)CCl
outcome [8]: inactive

CC(=O)c1cc2c(cc1C)C(C)(C)C(C)CC2(C)C (stereo not given)
AC50 (PGR (gene 5241) [17]): 5.67 µM (active)

O=c1c2ccccc2c(=O)c2c1cc(Cl)c1[nH]c3c([nH]c12)c(Cl)cc1c(=O)c2ccccc2c(=O)c13
AC50 [1]: 12.4 µM (active)

C=CC(=O)OCCO
AC50 [20]: 5.27 µM (active)

O=C1C(Cl)=C(Cl)C(=O)C(Cl)=C1Cl
AC50 [2]: 1.19 µM (active)

C[C@]12CC[C@H]3[C@@H](CC[C@@]45O[C@@H]4C(O)=C(C#N)C[C@]35C)[C@@H]1CC[C@@H]2O
outcome (PGR (gene 5241) [17]): inactive
outcome (PGR (gene 5241) [18]): inactive

N#Cc1cc(I)c(O)c(I)c1
outcome (PGR (gene 5241) [17]): inactive
AC50 (PGR (gene 5241) [18]): 29.9 µM (active)

O=C(NCNC(=O)NC1C(=O)NC(=O)N1CO)NC1C(=O)NC(=O)N1CO (stereo not given)
outcome [19]: inactive
outcome [7]: inactive

CCOP(=O)(OCC)Oc1ccc([N+](=O)[O-])cc1
outcome [20]: inactive

CC(C)CCCCCCCOP(=O)(Oc1ccccc1)Oc1ccccc1
AC50 [9]: 12.2 µM (active)
outcome [11]: inactive
outcome [12]: inactive
outcome [13]: inactive
outcome [14]: inactive
outcome [15]: inactive
outcome [16]: inactive
